# Compounds with a hit are over-represented: about 2.6% of the library has one in this group of screens.
# Rce1 inh – blocks yeast Ras-converting enzyme; Q03530; AID 2563; calls only; hit rate 0.27% among 290,000; yeast membranes, quenched prenylated peptide cleavage fluorescence;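 active = fall in fluorescence gain of 50% or more versus controls, with final raw signal at or below 3038400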;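 note: plate controls were neutral control wells for no effect and wells lacking membranes for full effect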
# Target sequence (Q03530 whole entry, looked up): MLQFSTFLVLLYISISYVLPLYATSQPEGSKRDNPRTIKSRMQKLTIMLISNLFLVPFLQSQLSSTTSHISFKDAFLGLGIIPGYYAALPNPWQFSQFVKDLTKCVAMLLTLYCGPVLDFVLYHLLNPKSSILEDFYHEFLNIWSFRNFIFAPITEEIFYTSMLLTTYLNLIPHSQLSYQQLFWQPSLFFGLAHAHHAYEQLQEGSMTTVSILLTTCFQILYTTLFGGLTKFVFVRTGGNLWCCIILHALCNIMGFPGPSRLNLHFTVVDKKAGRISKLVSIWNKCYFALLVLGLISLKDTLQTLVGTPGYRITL
# ABHD5-PLIN5 inh – inhibitors of human ABHD5-perilipin-5 interaction; Q00G26+Q8WTS1; Split G. princeps luciferase complementation, luminescence, 4 h; inhibition, % at 4 µM; hit rate 0.78% among 360,000; AID 602281;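 active = inhibition above the mean inhibition across every tested compound plus 3 SD, cut at about 22% in these data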;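 note: 0% = DMSO only wells and the 100% control is not disclosed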
# PfM18AAP inh-1 – PfM18AAP enzyme inhibition | recombinant PfM18AAP, H-Glu-NHMec fluorogenic cleavage | inhibition, % at 7.35 µM | hit rate 1.2% among 290,000;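 active = inhibition above the campaign mean inhibition over all tested compounds plus 3 SD, cut at about 28% in these data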;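 note: 0% = plate median of test compound wells and 100% = 2 mM ZnCl2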
# Granule exo inh – lytic granule exocytosis inhibition; TALL-104 LAMP-1 surface exposure, flow cytometry; cells stimulated with thapsigargin and PMA; inhibition, % at 10 µM; hit rate 0.66% among 360,000; AID 651702;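 active = inhibition above about 55%, limit read from the data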
# Platelet DG rel – platelet dense granule release activity; human platelet-rich plasma, SFLLRN dense granule ATP release, luminescence; AID 1663; hit rate 0.22% among 300,000; inhibition, %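 (compounds screened at 7.5 µM in platelet-rich plasma)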;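 active = mean replicate score, as percent of positive control, at or above 50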
# PfM18AAP inh-2 – confirmation of Plasmodium falciparum M18 aspartyl aminopeptidase inhibitors; shares compounds with PfM18AAP inh-1; recombinant PfM18AAP, H-Glu-NHMec fluorogenic cleavage; inhibition, % at 7.35 µM; hit rate 28% among 2,400; AID 2170;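 active = mean inhibition over replicate wells above the hit cutoff set for the earlier primary screen, cut at about 29% in these data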;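 note: 0% = median of test compound wells and 100% = 2 mM ZnCl2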
# CTSL1 confirm – Cathepsin L (human) inhibition, confirmation; shares compounds with PfM18AAP inh-1; purified cathepsin L1, Z-Leu-Arg-MCA fluorescence; inhibition, % at 5.96 µM; 2,400 tested, under 10 active;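 active = average inhibition across replicates above the hit cutoff set in the earlier primary screen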;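 note: 0% = median of test compound wells and 100% = Z-Phe-Ala-diazomethylketone 1 µM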
# Target sequence (P07711 whole entry, looked up): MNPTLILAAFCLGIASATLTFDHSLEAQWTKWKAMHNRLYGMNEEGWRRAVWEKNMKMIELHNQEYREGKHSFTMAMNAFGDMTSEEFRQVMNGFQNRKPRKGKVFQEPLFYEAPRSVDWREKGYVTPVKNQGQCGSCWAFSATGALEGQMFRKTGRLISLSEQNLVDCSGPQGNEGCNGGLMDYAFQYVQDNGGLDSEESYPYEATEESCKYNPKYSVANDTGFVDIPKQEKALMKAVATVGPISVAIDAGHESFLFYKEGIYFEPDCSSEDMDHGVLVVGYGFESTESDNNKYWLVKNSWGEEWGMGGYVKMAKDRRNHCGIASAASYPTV
# The depositor's hits bear a star; i = inactive; · = no result shown.
SMILES,Rce1 inh,ABHD5-PLIN5 inh,PfM18AAP inh-1,Granule exo inh,Platelet DG rel,PfM18AAP inh-2,CTSL1 confirm
O=C(O)CCCCCNCc1c(Cl)cccc1Cl,i,-0.6,-3.8,4.3,-0.3,·,·
CC(=O)c1sc2nsc(SCCN3CCCCC3)c2c1N,i,-25.9,33.2*,2.0,4.0,-40.8,-5.4
COc1ccc(/C=N/N2C(=O)CSC2=S)cc1,i,-3.2,48.7*,-2.1,3.4,-4.6,2.3
CC(C)OC(=O)CSc1nnc(-c2ccc(Cl)cc2Cl)n1N,·,-1.2,-1.6,4.2,2.9,·,·
COc1cc(CNc2ccc(N3CCCCC3)cc2)ccc1OCC(=O)NC(C)(C)C,i,-6.2,43.0*,1.0,8.2,-32.7,-1.3
CCOC(=O)NC1(NCC(C)C)Oc2ccccc2O1,i,8.9,65.6*,2.5,2.9,34.3*,1.4
CCCCC1(CO)C(=O)N(c2ccccc2)N(c2ccccc2)C1=O,i,-1.1,1.7,-6.2,-12.8,·,·
COc1cccc(C(=O)Nn2cnnc2)c1OC,i,-6.5,43.3*,-1.9,-2.0,51.5*,-4.5
O=S(=O)(Nc1ccc(-c2ccc3nncn3n2)cc1)c1ccc(Cl)s1,i,7.5,·,0.2,-8.3,·,·
Cc1cc(Cl)ccc1NNC(=O)c1cccs1,i,-3.1,17.8,-2.5,1.4,·,·
CCCn1cc(NC(=O)c2cc3n(n2)C(C(F)(F)F)CC(c2ccccc2)N3)cn1 (configuration not stated),i,1.1,-6.6,2.7,-5.8,·,·
Cc1cccc(NC(=O)CSc2nc3[nH]ncc3c(=O)[nH]2)c1C,i,-3.1,41.8*,-0.1,25.1,27.7,-4.3
COc1cccc(NC2SC(=O)N(c3ccccc3)C2=O)c1 (configuration not stated),i,0.2,34.9*,12.4,-17.5,-52.7,-3.3
Nc1c(C(=O)c2ccc(Cl)cc2)sc2nsc(SCCN3CCOCC3)c12,i,-4.1,33.7*,52.7,-4.3,-28.1,4.5
CCN1CCc2nc3sc(C(=O)N4CCc5ccccc5C4)c(N)c3cc2C1,i,-3.3,34.6*,-5.0,-2.8,-9.7,-0.9
O=C1OC(c2ccccc2)=N/C1=C\C=C\c1ccccc1[N+](=O)[O-],i,0.8,9.7,-0.7,12.3,·,·
O=C(CSc1nc2ccccc2o1)N/N=C/c1ccc(O)c(O)c1,i,-0.1,62.2*,-0.2,-2.5,51.9*,-2.9
Oc1ccc(O)c(/C(=N/Nc2ccccc2)c2ccccc2)c1,i,·,44.7*,·,0.5,-80.0,-1.0
CCOC(=O)c1sc(N)c(C(=O)Nc2ccccc2)c1C,i,2.1,40.1*,-0.1,-5.4,5.0,0.7
O=C(NNc1cc(Cl)ccc1Cl)c1cccs1,i,-7.8,51.9*,-4.0,5.2,27.7,-0.7
COc1ccc2c(c1OC)C(=O)OC2CC(=O)c1ccc(O)c(O)c1 (configuration not stated),i,1.9,42.9*,-3.1,3.2,19.4,0.1
CC(=O)Oc1ccc(-c2cccc(C(=O)O)c2)cc1,i,0.6,-3.9,4.2,-0.1,·,·
Cc1cc(SCC(=O)N/N=C/c2ccc(O)c(O)c2)c(C)cc1Br,i,8.1,54.0*,-1.5,-0.9,36.3*,-3.2
Oc1c(C=Nc2cccc3cccnc23)sc2ccccc12,i,·,20.5,·,22.6,·,·
O=C(Cc1nnc(NC(=O)c2ccccc2)s1)N/N=C\c1ccc(O)c(O)c1,i,1.2,56.8*,15.2,-7.9,37.5*,-0.2
SMILES,Rce1 inh,ABHD5-PLIN5 inh,PfM18AAP inh-1,Granule exo inh,Platelet DG rel,PfM18AAP inh-2,CTSL1 confirm
CC1CCN(C(=O)CSc2nc3[nH]ncc3c(=O)[nH]2)CC1,i,-7.4,33.1*,-7.0,3.5,-25.8,-7.1
COc1cc(OC)c2c(-c3ccccc3)cc(C3CCCCC3)nc2c1,·,-0.2,·,-1.5,·,·,·
O=C(CCN1C(=O)/C(=C/c2ccc(F)cc2)SC1=S)NCCCn1ccnc1,i,-10.0,17.7,-2.3,-3.8,·,·
CC(C)(C)OC(=O)C[C@@H]1C/C=C\C[C@@H](CC(=O)N(CCO)Cc2ccccc2)C(=O)NC[C@@H](c2ccccc2)OC1=O,·,-1.8,·,-7.7,·,·,·
COc1ccc(/C=N/Nc2nccnc2Cl)cc1,i,-2.9,35.6*,0.1,81.6*,-37.5,5.1
Cc1ccc(CNC(=O)/C=C/c2cccs2)cc1,i,-4.3,-8.5,2.6,0.6,·,·
COc1ccc(C(=O)/C=C/c2ccc(N(C)C)cc2)c(OC)c1,i,1.2,-10.0,8.4,-1.1,·,·
COc1cc(/C=C/C(=O)O)cc(S(=O)(=O)Nc2ccc3nc(C)sc3c2)c1OC,i,-3.8,38.1*,1.5,10.8,-6.4,2.4
CC(C)CNC(=O)N[C@@H](CC(C)C)C(=O)O,i,3.1,-5.4,-0.9,0.6,·,·
O=C1CC(c2ccc(S(=O)(=O)NCc3ccncc3)cc2)CN1 (configuration not stated),i,-4.6,-4.2,2.9,1.4,·,·
CCOC(=O)NC1(NC2CCCCC2)Oc2ccccc2O1,i,2.5,55.0*,0.9,8.3,35.3*,-0.3
CCOC(=O)c1csc(-c2sccc2Br)n1,i,6.7,4.3,1.0,16.8,·,·
O=C(O)c1ccccc1C(=O)Nn1cnnc1,i,1.7,37.5*,-6.0,-1.5,35.9*,-2.5
OC(CNCc1ccccc1)(c1ccccc1)c1ccccc1,i,1.3,-8.2,21.4,-4.1,·,·
CCc1ccc(-c2cc(C(=O)Nn3cnnc3)c3ccccc3n2)cc1,i,-2.3,43.0*,-0.3,44.9,46.4*,-1.3
COc1ccc2nc(SCCC(=O)O)cc(C)c2c1,i,0.3,1.2,0.9,4.5,·,·
O=C(CP(=O)(c1ccccc1)c1ccccc1)Nn1cnnc1,i,5.6,34.5*,-2.0,1.6,49.1*,5.2
CC(/C=N/N1C(=O)CSC1=S)=C\c1ccccc1,i,-11.3,42.1*,-5.8,-2.6,-19.4,-3.2
COc1cc2c(cc1OC)C(=O)C(c1ccc3c(c1)OCO3)CC2 (configuration not stated),·,1.9,·,0.4,·,·,·
NS(=O)(=O)c1ccccc1,i,-6.3,16.3,-4.3,-3.1,·,·
Cc1ccc(C(=O)N/C(=C\c2ccc(-c3cccc([N+](=O)[O-])c3)o2)C(=O)NCCCN(C)C)cc1,i,9.3,0.8,1.2,-2.1,·,·
COc1ccc(/C=N/Nc2ncnc(Cl)c2N)cc1OC,i,-7.0,35.2*,-1.4,21.0,-44.6,2.3
CCC(=O)N1CCc2cc(OC)c(OC)cc2C1COc1ccc(C(=O)OC)cc1 (configuration not stated),i,1.5,-11.5,31.2,5.7,·,·
CCCn1nc(C(=O)NNC(=O)CCCOc2ccc(OC)cc2)c2ccccc2c1=O,·,-1.6,·,1.8,·,·,·

# Screening results deposited in PubChem by several laboratories.
